# Assay results from the supplement of paper PMC13380429.
# Key:
# [1] = test system: Vero E6 infected with SARS-CoV-2; experiment: morphology score (similarity to uninfected cells); higher = more like uninfected cells; conditions: 24 h
# [2] = test system: Vero E6 infected with SARS-CoV-2; experiment: SARS-CoV-2 infection rate relative to infected DMSO; higher = more infection, active = 60 or less; conditions: 24 h
Compound,morphology score [1],SARS-CoV-2 infection rate [2]
Cc1cc(Nc2ncnc3ccc(NC4=NC(C)(C)CO4)cc23)ccc1Oc1ccn2ncnc2c1 [tucatinib] (0.833333 µM),-0.0894,114% (inactive)
CC(=O)CCCCn1c(=O)c2c(ncn2C)n(C)c1=O [pentoxifylline] (10 µM),0.0323,104% (inactive)
CC(=O)OC[C@H](N)C(=O)O [O-acetyl-L-serine] (10 µM),0.0719,88% (inactive)
CC1(C)C(/C=C/C=C/C=C/C=C2\N(CCCCS(=O)(=O)O)c3ccc4ccccc4c3C2(C)C)=[N+](CCCCS(=O)(=O)[O-])c2ccc3ccccc3c21 [indocyanine-green] (10 µM),0.0305,109% (inactive)
CC(C)C[C@H](NC(=O)[C@@H](O)[C@H](N)Cc1ccccc1)C(=O)O [ubenimex] (10 µM),0.237,96% (inactive)
CCN(CC)CCOc1ccc(Cc2ccccc2)cc1 (10 µM),0.39,71% (inactive)
O=C(O)CCCc1ccc(N(CCCl)CCCl)cc1 [chlorambucil] (10 µM),0.143,94% (inactive)
CNc1nc(C)nc(N[C@H]2CCC[C@@H](C(=O)NCc3ccc(C#N)cc3C(F)(F)F)C2)n1 (10 µM),-0.0488,104% (inactive)
CSc1nc(-c2ccc(F)cc2)c(-c2ccnc(N[C@@H](C)c3ccccc3)c2)[nH]1 (10 µM),-0.159,107% (inactive)
Cn1nnc(-c2ccc(-c3ccc(N4C[C@H](COP(=O)(O)O)OC4=O)cc3F)cn2)n1 [tedizolid-phosphate] (10 µM),0.194,88% (inactive)
